Data taken from PubChem BioAssay.

Experiment: Plasmodium falciparum growth inhibition, primary screen, strain 3D7, DAPI fluorescence, 100 nL (AID 1184);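 also: parasites grown inside human red blood cells in medium with human serum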
Conditions: P. falciparum 3D7 growth, 3 d, higher = more signal
`COC(=O)[C@@H]1N=C(c2ccc(OCCCO)cc2)O[C@@H]1c1ccccc1` showed a z-score of -0.641.
`COCCOC(=O)N1C(=O)[C@@]2(c3ccccc31)[C@H](c1ccc(O)cc1)N1[C@H](c3ccccc3)[C@H](c3ccccc3)OC(=O)[C@H]1[C@@H]2C(=O)N1CCN(c2ncccn2)CC1` gave a z-score of -1.16.
Work on `CC(C)[Si]1(C(C)C)OCc2cc(-c3ccc(-c4ccc(Cl)c(Cl)c4)o3)nc(-c3ccccc3)c21` yielded a z-score of 0.138.
For `[N-]=[N+]=Nc1ccccc1[C@H]1OC(c2ccc(OCCCO)cc2)=N[C@@]1(Cc1ccccc1)C(=O)NCCN1CCOCC1`, the z-score was -2.18.
`CC(C)[Si]1(C(C)C)OCc2cc(C3CC3)nc(-c3ccc(Oc4ccccc4)cc3)c21` showed a z-score of -1.39.
Molecule `[N-]=[N+]=Nc1ccccc1[C@@H]1OC(c2ccc(OCCCO)cc2)=N[C@]1(Cc1ccccc1)C(=O)O` has a z-score of -1.85.
Molecule `CO[C@H]1O[C@H](CO)[C@@H](OC(=O)Nc2ccc(Br)cc2)[C@@H]2OC(=O)[C@@H](Cc3ccccc3)C/C=C/C[C@H](Cc3ccccc3)C(=O)O[C@@H]12` has a z-score of -0.683.
With `CS(=O)(=O)CCOC(=O)C1=CC(c2ccc(CO)cc2)=CC(C2CC2)N(Cc2sc3ccccc3c2Cl)C=C1C(=O)OCCS(C)(=O)=O` (stereo not drawn) the z-score was -3.02.
`COC(=O)[C@@]1(Cc2ccccc2)[C@H]2c3cc(C(=O)N(C)C)n(Cc4ccc(C)o4)c3C[C@H]2CN1C(=O)c1ccccc1` showed a z-score of -1.81.
`CCCC[C@@H](O)C1=C(COC)C[C@H]2C(=O)N(Cc3ccccc3)C(=O)[C@H]2[C@H]1CO` showed a z-score of 0.553.
`NC(=O)[C@H]1[C@@H]2C(=O)O[C@@H](c3ccccc3)[C@@H](c3ccccc3)N2[C@@H](c2ccc(OCCO)cc2)[C@]12C(=O)Nc1ccc(C#CCCO)cc12` showed a z-score of 0.358.
Work on `CCCCC[C@H]1OC[C@@]23C=C(Br)[C@@H](CC12)[C@@]1(CO1)C3=O` (stereo partly drawn) yielded a z-score of 1.66.
`C=C(C(=O)CC[C@H](OC(=O)c1ccccc1-c1ccccc1C(=O)O)c1cccc(OCCO)c1)C(C)C` gave a z-score of -2.12.
For `C=CCNC(=O)[C@@H]1[C@H]2C(=O)O[C@H](c3ccccc3)[C@H](c3ccccc3)N2[C@H](c2ccc(OCCO)cc2)[C@@]12C(=O)N(C(=O)OCCOC)c1ccc(C#Cc3ccc(OC)cc3)cc12`, the z-score was -2.07.
In the case of `NCCCCCCNC(=O)[C@@H]1C[C@@H]2C(=O)N[C@@H](CCCCN)C(=O)N2[C@@H]1c1ccc(O)cc1`, the z-score is reported as -0.978.
`COc1cc2c(cc1O)C=[N+](Cc1sc3ccccc3c1Cl)CC2` gave a z-score of -1.84.
`CC(C)N1C(=O)c2ccccc2[C@@H](C(=O)NCCN2CCOCC2)[C@@H]1c1ccc(CO)cc1` showed a z-score of -0.22.
For `COCCOC(=O)N1C(=O)[C@@]2(c3cc(C#CCCO)ccc31)[C@H](c1ccc(OCCO)cc1)N1[C@H](c3ccccc3)[C@H](c3ccccc3)OC(=O)[C@H]1[C@@H]2C(=O)Nc1nc2ccccc2s1`, the z-score was 0.335.
In the case of `CCCCN1CC=CC23O[C@@H]4/C=C\CCCOC(=O)C4[C@H]2C(=O)N(CCO)[C@@H]3C1=O` (stereo partly drawn), the z-score is reported as -1.09.
With `Oc1ccc2cc[n+](Cc3cc4c(cc3Br)OCO4)cc2c1` the z-score was 0.0298.
Molecule `CCOC(=O)C[C@H]1[C@H](OC(=O)c2ccc(C(=O)c3ccccc3)cc2)[C@@H](NC(=O)CC(C)C)c2cc(OCCCO)ccc2N1C(=O)c1ccccc1` has a z-score of 1.38.
For `C=CCOC(=O)[C@@H]1[C@H]2C(=O)O[C@H](c3ccccc3)[C@H](c3ccccc3)N2[C@H](c2ccc(OCCOC(=O)[C@@H]3C[C@@H]4C(=O)N[C@@H](CCCC[N+](C)(C)C)C(=O)N4[C@@H]3c3ccc(O)cc3)cc2)[C@@]12C(=O)Nc1ccc(I)cc12`, the z-score was -1.11.
`COc1ccc(CCNC(=O)[C@@]2(c3ccc([N+](=O)[O-])cc3)CC(=O)N(C3CCCCC3)[C@@H]2c2ccc(CO)cc2)cc1` showed a z-score of -0.171.
For `CN(C)C(=O)[C@]1(Cc2ccccc2CN=[N+]=[N-])N=C(c2ccc(OCCCO)cc2)O[C@@H]1c1ccccc1`, the z-score was -2.78.
Molecule `Cc1ccc(C(C)CC(O)C2C=CC3C(=O)N(c4ccccc4)C(=O)C3N2Nc2ccccc2)o1` (stereo not drawn) has a z-score of -0.54.
`O=C(c1ccccc1)N1C(=O)[C@]2(Cc3ccccc31)N=C(c1ccc(OCCCO)cc1)O[C@@H]2c1ccccc1` showed a z-score of -1.87.
In the case of `CS(=O)(=O)CCOC(=O)C1=CC(CCCO)=CC(c2ccc(CN3CCCC3)cc2)N(Cc2sc3ccccc3c2Cl)C=C1C(=O)OCCS(C)(=O)=O` (stereo not drawn), the z-score is reported as -3.03.
`Cc1ccc(F)cc1S(=O)(=O)N[C@@H]1CCN(Cc2ccc(Br)cc2)C1` showed a z-score of -0.999.
